Source: PubChem BioAssay AID1259415 (National Center for Advancing Translational Sciences (NCATS), 2018)
Several values for one entry are separate records, joined by “and”; a condition that tells them apart may be missing. Equal entries are not always repeated. Among all 410,000 compounds or so, about 18,000 (4.4%) were called active. About 7% were inconclusive and are not listed. The sample holds actives, similar compounds and a random draw of the others, so the mix is not that of the screen. Cut-off read from the data, not from the text of the source: active = activity change below about -60%; inconclusive = no clear call, values can overlap the other calls; inactive = above about -39%.

Assay: qHTS Assay for inhibitors of the human cytomegalovirus (HCMV)
Conditions: HFF cells, HCMV-luciferase reporter, 72 h; at 57.5 µM; stronger effect = lower value
Method in brief: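 Steps: HFFs plated, 16 h 37C; compounds added; HCMV-luciferase added to MOI 1 PFU/cell; 72 h 37C; OneGlo reagent, 5 min room temperature; luminescence read, normalized to controls.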
% is set by controls: 0 for no effect and ±100 for the full control effect.

Structure (SMILES) | activity change, negative = inhibition
Cc1cccc(N2CCN(c3c(CN4CCCC4)c(=O)oc4ccccc34)CC2)c1C | 21.8% (inactive)
CCCCCc1c(Cc2ccccc2)ncn1CCc1ccccc1OC | -93.7% (active)
Cc1ccc(NC(=O)Cc2ccc(NC(=O)N3CCCCc4ccccc43)cc2)cc1 | 2.61% (inactive)
COc1ccc(C)cc1N(CC(=O)NC(C)c1ccccc1)S(C)(=O)=O (configuration not stated) | -5.84% (inactive)
Cc1ccccc1NC(=O)c1c(NC(=O)c2ccccc2F)sc2c1CCC(C)C2 (configuration not stated) | -1.03% (inactive)
C=CCN(c1ccc(C(=O)Nc2cc(C)cc(C)c2)cc1)S(C)(=O)=O | -28.7% (inactive)
COc1ccc2c(c1)C=C(C(=O)NCc1cc(Br)ccc1OC)CO2 | -22.6% (inactive)
COc1ccc(CN2CCc3nc(Nc4ccccc4)ncc3C2)c(OC)c1OC | -16.7% (inactive)
CCc1cc2c(SCC(=O)Nc3ncc(Cl)c(C)c3Cl)ncnc2s1 | -15.5% (inactive)
CCc1ccc2oc(-c3ccc(NC(=O)c4cc5ccccc5o4)cc3)nc2c1 | 37.7% (inactive)
NCCCCCC(=O)N/N=C/c1ccc2nccnc2c1 | -14.8% (inactive)
O=C(NCC(c1cccs1)N1CCOCC1)c1cc(Cl)ccc1[N+](=O)[O-] (configuration not stated) | -16.2% (inactive)
Cc1ccc(-c2nc(CS(=O)(=O)CC(=O)NCc3ccccc3Cl)c(C)o2)cc1 | -14.3% (inactive)
Cc1c2cnn(-c3ccccc3)c(=O)c2c(C)n1C(C)C(=O)Nc1ccc(Br)cc1F (configuration not stated) | -30.3% (inactive)
CCCc1cc(=O)n2[nH]c(C)c(-c3ccc(Cl)cc3)c2n1 | 4.01% (inactive)
CC(C)c1ccc(S(=O)(=O)N2CCC3(CC2)OCCO3)cc1 | -60.4% (active)
CC1CCN(CCCNC(=O)CN2C(=O)CSc3ccc(S(=O)(=O)N4CCCCC4)cc32)CC1 | 16.9% (inactive) and -5.47% (inactive)
Cc1nc(NC(=O)CN(C)S(=O)(=O)c2ccc(Cl)cc2)sc1C | 12.3% (inactive)
Cc1ccc2c(C(=O)CN3CCCC3)c(C)[nH]c2c1 | -81.5% (active)
Cc1ccc(CSc2nc3ccsc3c(=O)n2CCC(C)C)cc1 | -15.8% (inactive)
CCOCCCNC(=S)Nc1ccc2nc(N3CCN(CC)CC3)cc(C)c2c1 | -1.19% (inactive)
Cc1nc2c(-c3ccc(F)cc3)c(C)nn2c(C)c1CCC(=O)NCc1ccco1 | -13.3% (inactive)

Structure (SMILES) | activity change, negative = inhibition
CCOC(=O)C1CCCN(C(=O)c2ccc(C)c(F)c2)CC1 (configuration not stated) | -2.4% (inactive)
Cc1cccc(N2CCN(C(=O)c3cccc(S(=O)(=O)N4CCc5ccccc5C4)c3)CC2C)c1 (configuration not stated) | -62.2% (active)
CCCCN(CC)CCCNC(=O)CS(=O)(=O)Cc1nc(-c2cccc(OC)c2)oc1C | 29.6% (inactive)
COc1ccc(-c2cnc(SCCNC(=O)c3ccc4c(c3)OCO4)[nH]2)cc1 | -28.5% (inactive)
COc1ccc(CCNC(=O)CCCn2c(=O)c3ccccc3n(Cc3ccc(F)cc3Cl)c2=O)cc1OC | 12.1% (inactive)
OCC1(Cc2ccccc2C(F)(F)F)CCN(Cc2ccncc2)CC1 | 71% (inactive)
Cc1cc(C)nc(-n2ncc3c2CC(c2ccc(C(C)C)cc2)CC3=O)n1 (configuration not stated) | -22.8% (inactive)
CCN1/C(=C\c2ccc3ccccc3[n+]2CC)Sc2cc(C)ccc21 | -99.8% (active)
Cn1c(=O)nc2n(-c3ccc(Br)cc3)c3cccc(Cl)c3cc-2c1=O | -1.09% (inactive)
COc1cccc(N2CCN(c3ccc4nnc(CCC(=O)N5CCN(C)CC5)n4n3)CC2)c1 | -14.4% (inactive)
O=C(Nc1ccc(S(=O)(=O)NCC2CCCO2)cc1)c1ccc(F)cc1 (configuration not stated) | -71.5% (active)
Cc1ccccc1Cn1nc(C)c(NC(=O)C(F)(F)F)c1C | -69.7% (active)
COc1ccc(CNC(=O)c2ccc3c(c2)nc2n3CCOC2)c(OC)c1 | 2.67% (inactive)
C=CCOC(=O)C1=C(C)NC(C)=C(C(=O)OCC=C)C1c1cccs1 | -12.1% (inactive)
O=C(c1ccco1)n1nc(-c2ccc(Cl)cc2)nc1NCc1ccccc1 | -5.57% (inactive)
Cc1c(CNC(C)c2ccccc2)c(C(=O)O)c(C)n1Cc1c(F)cccc1Cl (configuration not stated) | -11% (inactive)
COc1ccc(C(CCN(Cc2ccc(OC)c(OC)c2)C(=O)CCl)c2ccccc2)cc1 (configuration not stated) | -91.8% (active)
O=C(CSc1nnc(-c2cccs2)n1Cc1ccccc1)N1CCc2ccccc2C1 | -10.6% (inactive)
O=C(O)c1cccc(N=NN2CCCCCC2)c1 | 134% (inactive)
COc1c(Cl)cc(C(=O)N(Cc2ccccc2F)C2CCS(=O)(=O)C2)cc1Cl (configuration not stated) | -5.18% (inactive)
CCO/C=C1\C(=O)N(c2ccc(OCC)cc2)C(=O)c2ccccc21 | -9.21% (inactive)
C/C(=N/NC(=O)CSc1ccccn1)c1ccc([N+](=O)[O-])cc1 | 21.4% (inactive)

Structure (SMILES) | activity change, negative = inhibition
CCC(=O)N1CCc2cc(Br)cc(S(=O)(=O)CCC(=O)NCc3ccccc3OC)c21 | -3.98% (inactive)
Cc1ccc(NC(=O)C(=O)NCC(c2cccnc2)N2CCOCC2)cc1 (configuration not stated) | -12.5% (inactive)
Cc1ccc(Cl)cc1NC(=O)NC1COc2ccccc2C1 (configuration not stated) | -3.29% (inactive)
COc1ccccc1N1CCN(C(=O)c2ccc(Cl)c(S(=O)(=O)N3CCCC3)c2)CC1 | -64.9% (active)
COC(=O)C(C)N(C#N)c1nc(C)nc(C)n1 (configuration not stated) | -110% (active)
COc1ccc(CCNC(=O)CC2SC(=Nc3cc(C)cc(C)c3)NC2=O)cc1OC (configuration not stated) | 37.9% (inactive)
Cc1ccc(N2CCN(C(=O)CCc3c(C)nc4c(c3C)c(=O)n(C)c(=O)n4C)CC2)c(C)c1 | -5.59% (inactive)
CCOc1cc(-c2nnc(SCC(=O)NC3CCCCC3)nc2-c2ccc(OC)c(OCC)c2)ccc1OC | 8.79% (inactive)
C/C(=N\NC(=O)c1cc2c(s1)CCC(C)C2)c1cccnc1 (configuration not stated) | -78.9% (active)
Cc1ccc(OCC(=O)Nc2ccc(Cl)c(-c3nc4ccccc4[nH]3)c2)cc1C | -26.2% (inactive)
O=C(N/N=C/c1ccccn1)c1cccc(NC(=O)c2ccc(Cl)cc2)c1 | -69.8% (active)
Cc1cc(N2CCN(c3ccc(F)cc3)CC2)n2ncnc2n1 | -22.6% (inactive)
COc1ccc(C(=O)NC2CCCc3c2cnn3-c2cccc(C)c2C)c(OC)n1 (configuration not stated) | -87% (active)
CCOC1=C2[C@@H](CN(S(=O)(=O)c3ccc(C)cc3)[C@H]2c2ccccc2F)[C@H]2C(=O)N(Cc3ccccc3)C(=O)[C@H]2C1 | -19.7% (inactive)
CCCOc1ccc(Cl)cc1Nc1nc(NCCO)nc(N2CCCC2)n1 | 14.9% (inactive)
O=C(N/N=C/c1ccc(O)c(O)c1)C1c2ccccc2Oc2ccccc21 | 23.9% (inactive)
CN(c1ccccc1)c1ccc([N+](=O)[O-])c2nonc12 | -75% (active)
COc1cccc(NC(=O)c2nn(C34CC5CC(CC(C5)C3)C4)cc2[N+](=O)[O-])c1 | -71.1% (active)
Cc1noc(/C=C/c2ccco2)c1S(=O)(=O)N1CCC(C(=O)Nc2ccc(Cl)cn2)CC1 | -79.9% (active)
CCCOc1ccc(C(=O)C(CCC(CNCC)C(=O)c2ccc(OCCC)cc2)CNCC)cc1 (configuration not stated) | -96.5% (active)
CCOc1ccccc1NC(=O)Cn1c2ncccc2c(=O)n1-c1ccc(C)c(C)c1 | -10.1% (inactive)
Cc1ccc2[nH]c(=O)c(CC=C(Cl)Cl)c(C)c2c1 | -11.6% (inactive)

Structure (SMILES) | activity change, negative = inhibition
Cc1ccc(CN2CCc3nc(N4CCN(C)CC4)ncc3C2)cc1 | -6.43% (inactive)
CCOc1ccc(-n2c(C)nc3c(cnn3-c3ccc(C)cc3)c2=O)cc1 | -26.3% (inactive)
Cc1coc2cc3oc(=O)c(CCC(=O)O)c(C)c3cc12 | -38.4% (inactive)
O=S(=O)(c1ccc(F)cc1)N1CCN=C1SCc1cccc(F)c1 | -18.5% (inactive)
Cc1c(C)n(Cc2ccc(Cl)cc2)c2ccc(C(=O)NCCc3ccc(S(N)(=O)=O)cc3)cc12 | 0% (inactive)
COc1ccccc1CNc1nccn(-c2ccc(F)cc2)c1=O | 18.6% (inactive)
COc1ccc(N2CCN(c3cc(C)nc4nncn34)CC2)cc1 | -72.4% (active)
Cc1ccc(C(C(=O)NCC2CCCO2)N(C(=O)c2snc(C(N)=O)c2N)c2ccc(C(C)C)cc2)o1 (configuration not stated) | -9.39% (inactive)
CCOc1ccc(N(CC)S(=O)(=O)N2CCCC(C(=O)NCc3ccc(Cl)cc3)C2)cc1 (configuration not stated) | -15.9% (inactive)
CC(C)c1ccc(NC(=O)Cn2nnc(C(=O)NCCc3ccccc3)c2N)cc1 | 7.46% (inactive)
O=C(NCCc1ccccc1)/C(=C\c1ccc([N+](=O)[O-])cc1)NC(=O)c1ccccc1 | -102% (active)
Cc1ccc(CNC(=O)Cn2c(=O)ccc3cc(S(=O)(=O)N4CCCC4)ccc32)cc1 | -10.3% (inactive)
O=C(CSc1ncc(-c2ccccc2)[nH]1)Nc1ccc(F)cc1F | -18.3% (inactive)
Cc1ccc(NC(=O)c2ccc(Cl)nc2)cc1S(=O)(=O)N1CCOCC1 | -8.05% (inactive)
CCOC(=O)c1ccc(NC(=O)CCn2cnnn2)cc1 | 20.5% (inactive)
CCOC(=O)c1ccc(NC(=O)C2CC(=O)N(c3ccc(C(C)C)cc3)C2)cc1 (configuration not stated) | 46.5% (inactive)
CCN1CCN(C(c2ccc(C)cc2)c2c(O)cc(C)n(Cc3ccco3)c2=O)CC1 (configuration not stated) | 25% (inactive)
COc1ccc(OCC(=O)Nc2ccc(NC(=O)c3ccco3)c(C)c2)cc1 | -98.9% (active)
CCS(=O)(=O)N1CCC(n2c(C)nc3cccnc32)CC1 | -0.684% (inactive)
COc1ccc(S(=O)(=O)N2CC3ON=C(c4c(F)cccc4Cl)C3C2)cc1OC (configuration not stated) | -7.48% (inactive)
O=C(c1ccc(Cl)cc1)n1nc(-c2cccnc2)nc1NCc1ccc(F)cc1 | 4.96% (inactive)
